Experimental data as given in ChEMBL document CHEMBL3988442, “University of Dundee, Small-Polar-MMV Screening Library” (2021).
Out of some 48,000 compounds screened, about 13,000 (27%) showed an effect of 50% or more. The list shows a part of the results.

system: Wolbachia pipientis; assay: Anti-Wolbachia Cell-Based Screen; type: functional; design: scale not given: in the data most compounds retested in dose-response had high values; details: 5 µM

**Q.** Which “Percent Effect” value does the source give for `Fc1ccccc1CC1CCN(Cc2ccccn2)CC1` here?
**A.** -1.082%

**Q.** For `CN1CCCC1CNC(=O)c1nnn(-c2ccc(F)cc2)c1C1CC1` (stereo not given), which “Percent Effect” value is on record?
**A.** -4.807%

**Q.** How did the “Percent Effect” value turn out when `O=C(CN1CCN(c2ncnc3cccc(F)c23)CC1)N1CCCC1` was run?
**A.** 6.401%

**Q.** For `CO[C@H]1C[C@@H](O)C12CCN(C(=O)CCCOc1ccccc1)CC2`, which “Percent Effect” value is on record?
**A.** 97.53%

**Q.** With `CN(CC1CC1)C(=O)Cc1csc(-c2ncccn2)n1` as the molecule, how does the “Percent Effect” value read?
**A.** -2.04%

**Q.** How did the “Percent Effect” value turn out when `O=C(c1ccc(C2CCCN2C(=O)c2ccoc2)s1)N1CCOCC1` (stereo not given) was run?
**A.** -19.01%

**Q.** With `COc1ccc2cc(CN(C)C(C)c3nc(C4CC4)no3)ccc2c1` (stereo not given) as the molecule, how does the “Percent Effect” value read?
**A.** 6.729%

**Q.** With `Cc1cnc(CNc2ncc(C)c(-c3cnn(C)c3)n2)cn1` as the molecule, how does the “Percent Effect” value read?
**A.** 99.76%

**Q.** With `CC(C)N1CCOCC2(CN(Cc3nccs3)CCO2)C1.O=C(O)C(F)(F)F.O=C(O)C(F)(F)F` (stereo not given) as the molecule, how does the “Percent Effect” value read?
**A.** 13.74%

**Q.** Which “Percent Effect” value does the source give for `COC(=O)N1CCCCC1C(=O)N1CCN(c2cccnc2)CC1` (stereo not given) here?
**A.** -31.63%

**Q.** For `O=C(c1ccoc1)N1C[C@H]2CC[C@@]3(N=C(c4ccccc4)NC3=O)[C@H]2C1`, which “Percent Effect” value is on record?
**A.** -13.12%

**Q.** Which “Percent Effect” value does the source give for `CCOCCC(=O)NC1(c2cccc(Br)c2)CC1` here?
**A.** 2.519%

**Q.** With `CN(C)C(=O)[C@@H]1CCO[C@@H]2CCN(c3ncccn3)C[C@H]21` as the molecule, how does the “Percent Effect” value read?
**A.** 1.087%

**Q.** How did the “Percent Effect” value turn out when `COCC1CC2(CCN(Cc3ccc(OC)cc3)CC2)CN1C(C)C.O=C(O)C(F)(F)F.O=C(O)C(F)(F)F` (stereo not given) was run?
**A.** -13.29%

**Q.** `Cc1nnc(SCCNC(=O)CC2CCc3ccccc32)s1` (stereo not given) was tested. Which “Percent Effect” value did it give?
**A.** -7.078%

**Q.** For `CN(CCNC(=O)c1scnc1Cl)c1ccccc1`, which “Percent Effect” value is on record?
**A.** -4.925%

**Q.** For `Cc1cnn(CC2CCCN2C(=O)c2cc(C)no2)c1` (stereo not given), which “Percent Effect” value is on record?
**A.** 3.618%

**Q.** How did the “Percent Effect” value turn out when `CCc1oc(C(=O)N(C)Cc2nonc2C)cc1CN(CC)CC` was run?
**A.** 117.2%

**Q.** With `CCCNC(=O)C(C)Nc1ccc(COCC)cc1` (stereo not given) as the molecule, how does the “Percent Effect” value read?
**A.** -5.955%

**Q.** How did the “Percent Effect” value turn out when `COc1ccc(C(C)N(C)Cc2c(C(C)(C)C)[nH]c3ncccc23)cc1` (stereo not given) was run?
**A.** 103.1%

**Q.** `Cc1ccc(CN(Cc2ccccn2)C2CC(C)(C)NC(C)(C)C2)s1.O=C(O)CC(O)(CC(=O)O)C(=O)O` was tested. Which “Percent Effect” value did it give?
**A.** -1.083%

**Q.** Which “Percent Effect” value does the source give for `Cc1ccc(CN(C)c2nccc(-c3cn(C)nc3C)n2)o1` here?
**A.** -5.707%

**Q.** How did the “Percent Effect” value turn out when `COC(=O)N1CCCC(C(=O)N(C)C)C1` (stereo not given) was run?
**A.** 5.213%

**Q.** `CCn1cnnc1C1CCN(C(=O)c2ccc3c(c2)nnn3C)CC1` was tested. Which “Percent Effect” value did it give?
**A.** 122.3%

**Q.** How did the “Percent Effect” value turn out when `Cc1ccccc1N1CCCN(C(=O)CN2C(=O)OC[C@@H]2C(C)C)CC1` was run?
**A.** 17.78%

**Q.** For `COC(=O)c1ccc(NC(C)c2ccc3c(c2)NC(=O)CO3)nn1` (stereo not given), which “Percent Effect” value is on record?
**A.** 109.1%

**Q.** How did the “Percent Effect” value turn out when `N#CCCCS(=O)(=O)N1CCCC1CC(=O)c1cccs1` (stereo not given) was run?
**A.** -18.29%

**Q.** Which “Percent Effect” value does the source give for `COCc1nc(C2CC2)nn1-c1cc(Cl)ccc1OC` here?
**A.** -14.4%

**Q.** For `Cc1cc(C)n(C2CCN(Cc3nc4ccccc4n3C)CC2)n1`, which “Percent Effect” value is on record?
**A.** 188.5%

**Q.** Which “Percent Effect” value does the source give for `CN(C)C(=O)c1cc2ncc(C(=O)NC3CCCC3)cc2n1C` here?
**A.** 130.7%

**Q.** For `CS(=O)(=O)C1CCN(S(=O)(=O)c2ccc(F)c(F)c2)CC1`, which “Percent Effect” value is on record?
**A.** 110.6%

**Q.** With `O=S(=O)(CC1CCOCC1)NCc1ncc(-c2ccccc2)o1` as the molecule, how does the “Percent Effect” value read?
**A.** -9.674%

**Q.** How did the “Percent Effect” value turn out when `Cc1ccccc1CNC(=O)N1C[C@H]2C[C@H](C(=O)N(C)C)[C@@H](C1)O2` was run?
**A.** -3.016%

**Q.** For `CN(C)Cc1nn(C)c2c1CCN(C(=O)c1cccnc1)C2`, which “Percent Effect” value is on record?
**A.** 84.36%

**Q.** `O=c1cc(Cn2ccnc2)nc2n1CCCN(CC1CCOCC1)C2` was tested. Which “Percent Effect” value did it give?
**A.** -2.581%

**Q.** Which “Percent Effect” value does the source give for `C[C@@H]1C(=O)NC[C@H]2CN(Cc3ccc4c(c3)OCO4)C[C@H]21.O=C(O)C(F)(F)F` here?
**A.** 109.9%

**Q.** `Cc1nc(Cn2cc(I)cc(C)c2=O)oc1C` was tested. Which “Percent Effect” value did it give?
**A.** 3.254%

**Q.** How did the “Percent Effect” value turn out when `CC(NC(=O)c1cc(-c2cccc(Cl)c2)no1)C(=O)N(C)C` (stereo not given) was run?
**A.** -38.11%

**Q.** With `Cc1nc(CN(C)C2CCN(CCc3cccs3)C2)no1` (stereo not given) as the molecule, how does the “Percent Effect” value read?
**A.** 100.8%

**Q.** `CSc1ccccc1CN1C[C@H]2C(=O)N(CC3CC3)C[C@@]2(C(=O)O)C1` was tested. Which “Percent Effect” value did it give?
**A.** 6.148%

**Q.** Which “Percent Effect” value does the source give for `COc1cccc(OCC2CCCN(C(=O)c3cnn(C)c3)C2)c1` (stereo not given) here?
**A.** -49.1%

**Q.** Which “Percent Effect” value does the source give for `COCC[C@]1(O)CCN(C(=O)CCc2cnn(C)c2)C[C@H]1C` here?
**A.** 4.52%

**Q.** For `NS(=O)(=O)c1cnn(-c2ccc(NC(=O)CC3CCCC3)cn2)c1`, which “Percent Effect” value is on record?
**A.** 31.03%

**Q.** How did the “Percent Effect” value turn out when `O=C(NCc1cc[nH]n1)NCC(c1ccccc1Cl)N1CCCC1` (stereo not given) was run?
**A.** 3.552%

**Q.** `Cc1nccn1-c1ccc(=O)n(CCNC(=O)Cc2ccccc2)n1` was tested. Which “Percent Effect” value did it give?
**A.** 251.7%

**Q.** How did the “Percent Effect” value turn out when `O=C(NCc1ccoc1)c1ccc(C2CCCN2CC2CCOCC2)s1` (stereo not given) was run?
**A.** -3.898%

**Q.** How did the “Percent Effect” value turn out when `c1cc(C2CCN(Cc3nc(C4CC4)no3)CC2)[nH]n1` was run?
**A.** 45.49%

**Q.** With `CCC(C)NC(=O)c1nnn(-c2ccc(Br)cc2)n1` (stereo not given) as the molecule, how does the “Percent Effect” value read?
**A.** 110.8%

**Q.** With `O=C(Nc1ccccc1)C1CN(Cc2nccs2)CC12CCOCC2` (stereo not given) as the molecule, how does the “Percent Effect” value read?
**A.** -7.197%

**Q.** `CN1CCOCC12CCN(Cc1ccoc1)CC2.O=C(O)C(F)(F)F.O=C(O)C(F)(F)F` was tested. Which “Percent Effect” value did it give?
**A.** 109%

**Q.** For `Cn1cc(C(=O)N2CCC(c3cc(CCO)n(C)n3)C2)cn1` (stereo not given), which “Percent Effect” value is on record?
**A.** 181.5%

**Q.** `CC(C)N(CC(N)=O)Cc1csc(Cc2ccccc2)n1` was tested. Which “Percent Effect” value did it give?
**A.** -4.617%

**Q.** `O=C(c1ccccc1C(F)(F)F)N1CC[C@@H](N2CCC(O)CC2)[C@H](O)C1` was tested. Which “Percent Effect” value did it give?
**A.** -4.117%

**Q.** Which “Percent Effect” value does the source give for `Cc1csc(N2CCN(C(=O)CCC(=O)c3ccc(C)s3)CC2)n1` here?
**A.** 7.228%

**Q.** With `CN(CCS(=O)(=O)c1cc(Cl)ccc1Cl)CC(=O)Nc1ccc(F)cc1` as the molecule, how does the “Percent Effect” value read?
**A.** -4.797%
